For part of these data: Entries with a potency or affinity are not part of this list. Activity calls are given as the source filed them.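 Rule for the calls, unless noted: active = signal rise over 3 SD above mean of control wells given weak agonist, in both repeats and first screen; inactive = the rest.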
Tests used:
[1] = tested on: TRPC4 beta (transient receptor potential cation channel C4), mouse; test: activators of mouse TRPC4 channel, confirmation, cell-based, Fluo4 calcium, HEK293 TRPC4beta/mu-opioid, duplicates, 10 µM (AID 2426;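 active = fluorescence ratio normalized to control raised more than 50% in primary screen plus both repeat runs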;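 for activation: percent rise of integrated ratio over buffer wells lacking compound which define 0%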); details: Fluo4 calcium fluorescence, at 10 µM; hits give high values
[2] = tested on: transient receptor potential cation channel C4 beta (TRPC4), mouse; test: activators of mouse TRPC4 channel, confirmation, cell-based, second round, Fluo4, HEK293 TRPC4beta/mu-opioid, 1 µM (AID 2461;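 active = primary screen active and over 50% activation in each of two duplicate runs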;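 for activation: 0% = wells without test compound as baseline of integrated fluorescence ratio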); details: Fluo4 calcium fluorescence, at 1 µM; hits give high values
[3] = tested on: TRPC4 (transient receptor potential cation channel C4 beta), mouse; test: positive allosteric modulators of mouse TRPC4, confirmation, cell-based, second round, Fluo-4, HEK293 TRPC4beta/mu-opioid, 1 µM (AID 2554;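 active = primary screen hit whose fluorescence ratio, in both repeats, exceeds the weak agonist control mean by 3 SD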); details: DAMGO EC20, Fluo-4 calcium flux, at 1 µM; hits give high values
[4] = tested on: TRPC4 beta (transient receptor potential cation channel C4), mouse; test: positive allosteric modulators of mouse TRPC4, confirmation, cell-based, Fluo-4, HEK293 TRPC4beta/mu-opioid (AID 2555;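 active = primary screen hit whose calcium fluorescence ratio, in both repeats, exceeds the weak agonist control mean by 3 SD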); details: DAMGO EC20, Fluo-4 calcium flux, at 10 µM; hits give high values
[5] = target: Short transient receptor potential channel 4 (Mus musculus) (UniProt Q9QUQ5); test: inhibitors of mouse TRPC4 channel, confirmation, cell-based, Fluo4, HEK293 TRPC4beta/mu-opioid (AID 2636;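 active = calcium signal cut by more than 3 SD below the full-agonist control yet still positive, in both repeats and the earlier primary screen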); details: DAMGO, Fluo4 calcium flux, at 10 µM; hits give high values
[6] = target: Short transient receptor potential channel 4 (Mus musculus) (UniProt Q9QUQ5); test: inhibitors of mouse TRPC4 channel, confirmation, cell-based, second round, Fluo4, HEK293 TRPC4beta/mu-opioid, 1 µM (AID 2637;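 active = calcium signal ratio cut to more than 3 SD under the fully stimulated control mean yet still positive, in both repeats and the primary screen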); details: Fluo4 calcium flux, DAMGO, at 1 µM; hits give high values
[7] = target: Short transient receptor potential channel 4 (Mus musculus) (UniProt Q9QUQ5); test: TRPC4 positive allosteric modulators, dose response, cell-based, HEK293 TRPC4/mu-opioid, Fluo-4 calcium, EC20 DAMGO (AID 434941;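 active = earlier screen potentiator hit that boosts the TRPC4 ion channel at some dose, with a dose response; inactive = no potentiation, no dose response, or not a prior hit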;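 note: calcium entry triggered by an EC20 dose of DAMGO at the co-expressed mu-opioid receptor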)
[8] = target: Short transient receptor potential channel 4 (Mus musculus) (UniProt Q9QUQ5); test: mouse TRPC4 channel inhibitors, dose response, cell-based, HEK293 TRPC4/mu-opioid, Fluo-4 calcium (AID 434942;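 active = primary screen inhibitor hit that blocks the TRPC4 channel at some tested dose, yielding a dose curve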)
[9] = target: Short transient receptor potential channel 6 (Mus musculus) (UniProt Q61143); test: inhibition of mouse TRPC6 channel, confirmation, selectivity assay for TRPC4 inhibitor project, cell-based, HEK293, membrane potential dye, duplicate (AID 434948;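 active = active in primary screen and both duplicates, each dropping signal beyond three positive-control SD with fluorescence still positive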); details: HEK293 TRPC6, membrane potential dye fluorescence, at 10 µM, stimulated with maximal-effect acetylcholine; hits give high values
[10] = target: Short transient receptor potential channel 6 (Mus musculus) (UniProt Q61143); test: activation of mouse TRPC6 channel, confirmation, selectivity assay for TRPC4 activator project, cell-based, HEK293, membrane potential dye, duplicate (AID 434950;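 active = membrane potential signal rise above negative control mean plus 3 SD in both duplicates, also active in the earlier TRPC4 screen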;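 for activation: 0% = buffer only wells and 100% = acetylcholine maximal-effect wells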); details: HEK293 TRPC6, membrane potential fluorescence, at 10 µM; hits give high values
[11] = target: Short transient receptor potential channel 6 (Mus musculus) (UniProt Q61143); test: TRPC6 potentiation by TRPC4 potentiator hits, confirmation, selectivity assay for TRPC4 potentiator project, HEK293 cells, membrane potential dye, duplicate (AID 434952;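 active = compound raising the membrane signal above positive-control mean plus 3 SD in both repeats, and a primary screen hit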); details: HEK293 TRPC6, membrane potential dye fluorescence, at 10 µM, maximal acetylcholine added after compound; hits give high values
[12] = target: Short transient receptor potential channel 4 (Mus musculus) (UniProt Q9QUQ5); test: calcium flux activators in TRPC4/5HT1a cells, counter-screen for TRPC4 activator project, cell-based, second counter screen, HEK293 TRPC4/5HT1a, Fluo-4 (AID 434977;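 active = calcium signal rise above buffer-control mean plus 5 SD in both duplicates, and also a hit in the primary screen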;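 for activation: plate controls were assay buffer for no effect and maximal serotonin response for full effect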); details: Fluo-4 calcium flux, at 10 µM; hits give high values
[13] = calcium flux inhibitors in TRPC4/5HT1a cells, confirmation, counter-screen for TRPC4 inhibitor project, cell-based, second counter screen, HEK293 TRPC4/5HT1a, Fluo-4 (AID 434978;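 active = primary screen active whose calcium signal fell more than 3 SD beyond the full-serotonin control mean in both duplicate plates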;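 note: serotonin given first at submaximal then at maximal dose after compound preincubation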); details: Fluo-4 calcium flux, at 10 µM, serotonin added to trigger calcium flux; hits give high values
[14] = tested on: TRPC4 (mouse), co-expressed with 5HT1a in HEK293; test: calcium flux potentiators in TRPC4/5HT1a cells, confirmation, counter-screen for TRPC4 potentiator project, cell-based, second counter screen, HEK293 TRPC4/5HT1a, Fluo-4 (AID 434979); details: Fluo-4 calcium flux, at 10 µM, serotonin added at its EC20 dose; hits give high values
[15] = calcium flux activation in mu-opioid HEK293 cells, confirmation, counter-screen for TRPC4 activator project, cell-based, HEK293 mu-opioid receptor line (AID 449723;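 active = hit in primary screen, with calcium signal over 5 SD above buffer well mean in both duplicates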;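 note: counter screen cells carry the mu-opioid receptor alone and lack TRPC4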); details: Fluo-4 calcium fluorescence, at 10 µM; hits give high values
[16] = calcium flux enhancement in mu-opioid HEK293 cells, confirmation, counter-screen for TRPC4 allosteric potentiator project, cell-based, HEK293 mu-opioid receptor line (AID 449724;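 active = calcium signal rise more than 3 SD above the low-dose agonist control mean, in both duplicate plates and the primary screen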); details: Fluo-4 calcium flux, at 10 µM, compound added before EC20 DAMGO stimulus; hits give high values

Sequence of Short transient receptor potential channel 6 (Mus musculus) (Q61143 whole entry, looked up): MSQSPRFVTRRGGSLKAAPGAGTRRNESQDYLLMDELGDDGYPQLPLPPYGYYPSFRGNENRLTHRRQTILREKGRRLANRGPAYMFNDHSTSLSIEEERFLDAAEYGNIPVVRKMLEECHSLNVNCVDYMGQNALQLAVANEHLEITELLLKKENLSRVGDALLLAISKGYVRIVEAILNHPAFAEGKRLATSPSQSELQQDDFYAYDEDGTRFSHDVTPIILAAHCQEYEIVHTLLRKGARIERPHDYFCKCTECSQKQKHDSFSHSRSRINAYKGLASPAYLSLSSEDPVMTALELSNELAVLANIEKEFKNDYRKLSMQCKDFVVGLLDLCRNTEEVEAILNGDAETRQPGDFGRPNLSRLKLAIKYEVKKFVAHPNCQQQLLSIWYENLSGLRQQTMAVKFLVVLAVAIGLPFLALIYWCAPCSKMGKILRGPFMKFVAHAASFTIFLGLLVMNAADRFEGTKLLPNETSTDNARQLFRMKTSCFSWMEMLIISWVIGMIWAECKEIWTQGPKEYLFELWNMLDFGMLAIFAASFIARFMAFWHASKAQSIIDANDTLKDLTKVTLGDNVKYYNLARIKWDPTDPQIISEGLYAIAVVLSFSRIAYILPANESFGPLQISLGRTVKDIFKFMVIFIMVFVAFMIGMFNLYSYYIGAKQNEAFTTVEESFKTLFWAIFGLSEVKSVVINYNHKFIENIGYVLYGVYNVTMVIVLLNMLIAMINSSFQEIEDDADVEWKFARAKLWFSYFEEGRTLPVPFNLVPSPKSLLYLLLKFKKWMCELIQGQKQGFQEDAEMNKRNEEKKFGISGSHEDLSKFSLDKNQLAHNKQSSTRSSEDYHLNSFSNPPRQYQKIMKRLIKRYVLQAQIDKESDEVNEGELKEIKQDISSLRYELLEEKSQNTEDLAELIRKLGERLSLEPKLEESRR
Sequence of Short transient receptor potential channel 4 (Mus musculus) (Q9QUQ5 whole entry, looked up): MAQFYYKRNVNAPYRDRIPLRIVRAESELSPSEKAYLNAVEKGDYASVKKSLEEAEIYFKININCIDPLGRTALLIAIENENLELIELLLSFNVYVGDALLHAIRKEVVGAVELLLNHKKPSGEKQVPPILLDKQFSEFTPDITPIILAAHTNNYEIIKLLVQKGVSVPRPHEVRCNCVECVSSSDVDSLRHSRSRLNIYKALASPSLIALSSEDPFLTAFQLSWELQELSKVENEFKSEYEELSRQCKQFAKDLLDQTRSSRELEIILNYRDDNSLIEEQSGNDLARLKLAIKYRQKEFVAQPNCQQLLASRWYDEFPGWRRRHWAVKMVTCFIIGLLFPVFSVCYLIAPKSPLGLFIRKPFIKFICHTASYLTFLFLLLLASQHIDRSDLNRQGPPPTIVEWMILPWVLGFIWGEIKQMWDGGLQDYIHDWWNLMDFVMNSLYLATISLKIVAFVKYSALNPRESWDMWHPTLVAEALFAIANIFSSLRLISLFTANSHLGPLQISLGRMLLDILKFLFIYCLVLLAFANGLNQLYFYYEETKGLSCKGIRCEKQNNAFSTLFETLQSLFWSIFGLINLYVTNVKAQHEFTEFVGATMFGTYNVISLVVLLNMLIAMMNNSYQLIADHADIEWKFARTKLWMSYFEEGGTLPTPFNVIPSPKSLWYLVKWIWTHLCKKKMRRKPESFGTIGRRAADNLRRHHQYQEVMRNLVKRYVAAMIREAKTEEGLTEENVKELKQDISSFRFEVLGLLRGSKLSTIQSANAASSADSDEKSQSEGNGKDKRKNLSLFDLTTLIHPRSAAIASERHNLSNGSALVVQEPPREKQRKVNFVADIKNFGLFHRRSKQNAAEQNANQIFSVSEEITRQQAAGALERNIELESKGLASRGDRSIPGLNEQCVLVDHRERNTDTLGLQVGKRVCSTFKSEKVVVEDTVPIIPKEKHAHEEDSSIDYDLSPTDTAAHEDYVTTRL

CCCCN(CC)CCNC(=O)c1cc2cc3ccc(Cl)cc3nc2o1
active: activation [1] 67% | potentiation [3] 20% | potentiation [4] 47% | activation [12] 18.8% | potentiation [14] 40.5%
inactive: outcome [2] | outcome [5] | outcome [6] | outcome [7] | outcome [8] | outcome [9] | outcome [10] | outcome [11] | outcome [13] | outcome [15] | outcome [16]

CCCN(CCC)CCNC(=S)Nc1ccc2nc3n(c(=O)c2c1)CCCCC3
inactive: outcome [1] | outcome [2] | outcome [3] | outcome [4] | outcome [5] | outcome [6] | outcome [7] | outcome [8] | outcome [9] | outcome [11] | outcome [13] | outcome [14] | outcome [15] | outcome [16]
active: activation [10] 47% | activation [12] 7.78%

O=C(C1CCCN(Cc2ccccc2F)C1)N1CCc2ccccc2C1 (stereo not given)
active: activation [1] 96% | activation [2] 98% | activation [10] 56.5% | activation [12] 40.5%
inactive: outcome [3] | outcome [4] | outcome [5] | outcome [6] | outcome [7] | outcome [8] | outcome [9] | outcome [11] | outcome [13] | outcome [14] | outcome [15] | outcome [16]

CN(C)C(CNC(=S)Nc1cccc(Cl)c1)c1ccccc1 (stereo not given)
active: activation [1] 255% | activation [2] 127%
inactive: outcome [3] | outcome [4] | outcome [5] | outcome [6] | outcome [7] | outcome [8] | outcome [9] | outcome [10] | outcome [11] | outcome [12] | outcome [13] | outcome [14] | outcome [15] | outcome [16]

COc1ccccc1CCC(=O)Nc1cc(S(=O)(=O)N2CCCCC2)ccc1N1CCN(C)CC1
active: activation [1] 153% | activation [2] 67% | activation [12] 32.8%
inactive: outcome [3] | outcome [4] | outcome [5] | outcome [6] | outcome [7] | outcome [8] | outcome [9] | outcome [10] | outcome [11] | outcome [13] | outcome [14] | outcome [15] | outcome [16]

CN(C)C(CNc1ncnc2sc3c(c12)CCCC3)c1ccco1 (stereo not given)
active: activation [1] 110%
inactive: outcome [2] | outcome [3] | outcome [4] | outcome [5] | outcome [6] | outcome [7] | outcome [8] | outcome [9] | outcome [10] | outcome [11] | outcome [12] | outcome [13] | outcome [14] | outcome [15] | outcome [16]

Cc1cc(NC(=O)CN2CCc3ccccc3C2)nc2c1c(=O)oc1ccccc12
inactive: outcome [1] | outcome [2] | outcome [3] | outcome [4] | outcome [5] | outcome [6] | outcome [7] | outcome [8] | outcome [9] | outcome [10] | outcome [11] | outcome [12] | outcome [13] | outcome [14] | outcome [15] | outcome [16]

COc1ccc(C(CNC(=O)c2cccc(S(=O)(=O)NCc3ccccc3)c2)N(C)C)cc1 (stereo not given)
active: activation [1] 129% | activation [2] 61% | activation [10] 38%
inactive: outcome [3] | outcome [4] | outcome [5] | outcome [6] | outcome [7] | outcome [8] | outcome [9] | outcome [11] | outcome [12] | outcome [13] | outcome [14] | outcome [15] | outcome [16]

CCN1CCN(c2ccc(S(=O)(=O)N3CCCCC3)cc2NC(=O)c2cccc(C)c2[N+](=O)[O-])CC1
inactive: outcome [2] | outcome [3] | outcome [4] | outcome [5] | outcome [6] | outcome [7] | outcome [8] | outcome [9] | outcome [10] | outcome [11] | outcome [13] | outcome [14] | outcome [15] | outcome [16]
active: activation [1] 143% | activation [12] 40.7%

O=C(Cn1c(-c2ccccc2)c[n+]2ccsc12)c1ccc(Br)cc1
inactive: outcome [1] | outcome [3] | outcome [4] | outcome [5] | outcome [6] | outcome [7] | outcome [8] | outcome [9] | outcome [10] | outcome [11] | outcome [12] | outcome [13] | outcome [14] | outcome [15] | outcome [16]
active: activation [2] 77%

Cc1ccc(C)c(OCCCCn2ccnc2)c1
active: activation [1] 111% | activation [10] 58.5% | activation [12] 14.7%
inactive: outcome [2] | outcome [3] | outcome [4] | outcome [5] | outcome [6] | outcome [7] | outcome [8] | outcome [9] | outcome [11] | outcome [13] | outcome [14] | outcome [15] | outcome [16]

Cc1cc(C)c(CN2CCN(Cc3ccc(C)o3)C(CCO)C2)c(-n2cccn2)c1 (stereo not given)
inactive: outcome [2] | outcome [3] | outcome [4] | outcome [5] | outcome [6] | outcome [7] | outcome [8] | outcome [9] | outcome [11] | outcome [12] | outcome [13] | outcome [14] | outcome [15] | outcome [16]
active: activation [1] 75% | activation [10] 73%

CSCCC(NS(=O)(=O)c1ccc2c(c1)c(=O)n(C)c(=O)n2C)C(=O)NC1CCN(Cc2ccccc2)CC1 (stereo not given)
inactive: outcome [1] | outcome [2] | outcome [3] | outcome [4] | outcome [5] | outcome [6] | outcome [7] | outcome [8] | outcome [9] | outcome [10] | outcome [11] | outcome [13] | outcome [14] | outcome [15] | outcome [16]
active: activation [12] 8.04%

Cc1cc(C)n(-c2nc(SCCN(C)C)c3c4c(sc3n2)CCCC4)n1
inactive: outcome [2] | outcome [3] | outcome [4] | outcome [5] | outcome [6] | outcome [7] | outcome [8] | outcome [9] | outcome [10] | outcome [11] | outcome [12] | outcome [13] | outcome [14] | outcome [15] | outcome [16]
active: activation [1] 162%

COc1ccc(-c2cc(C(=O)NCC(c3ccccc3)N(C)C)c3ccccc3n2)cc1OC (stereo not given)
inactive: outcome [2] | outcome [3] | outcome [4] | outcome [5] | outcome [6] | outcome [7] | outcome [8] | outcome [9] | outcome [10] | outcome [11] | outcome [12] | outcome [13] | outcome [14] | outcome [15] | outcome [16]
active: activation [1] 98%

Reference: PubChem BioAssay
